The panel holds about 83,000 compounds, 20% with a hit somewhere; the sample as a whole holds those more often.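 Cells were grown in 96-well plates and exposed to the test compound at a single concentration for 48 hours; results are reported as percent growth, with values below 10 considered active.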 Calls of active or inactive are those of the source.
Legend:
Assay in all cases: NCI-60 one-dose screen, 48 h (100 = growth as untreated, 0 = no growth, -100 = all killed)
[1] = test system: NCI-H23 lung; details: 10 µM unless noted
[2] = test system: NCI-H226 lung; details: 10 µM unless noted
[3] = test system: NCI-H322M lung; details: 10 µM unless noted
[4] = test system: HOP-62 NSCLC; details: 10 µM unless noted
[5] = test system: NCI-H460 lung; details: 10 µM unless noted
[6] = test system: HOP-92 NSCLC; details: 10 µM
[7] = test system: NCI-H522 lung; details: 10 µM unless noted
[8] = test system: A549/ATCC NSCLC; details: 10 µM unless noted
[9] = test system: 786-0 renal; details: 10 µM unless noted
[10] = test system: COLO 205 colon; details: 10 µM unless noted
[11] = test system: DU-145 prostate; details: 10 µM unless noted
[12] = test system: K-562 leukemia; details: 10 µM unless noted
[13] = test system: MALME-3M melanoma; details: 10 µM unless noted
[14] = test system: MDA-MB-231 breast; details: 10 µM unless noted
[15] = test system: RXF 393 renal; details: 10 µM unless noted
[16] = test system: SF-268 CNS; details: 10 µM unless noted
[17] = test system: SF-295 CNS; details: 10 µM unless noted
[18] = test system: SF-539 CNS; details: 10 µM unless noted
[19] = test system: UACC-257 melanoma; details: 10 µM unless noted

Measured: growth

Cc1ccc(-c2nn(-c3ccccc3)cc2/C=C/C(=O)c2ccc(NC(=O)CCCCCCC(=O)NO)cc2)cc1
inactive: [1] 93.6% | [2] 95.8% | [3] 83.9% | [4] 86.4% | [5] 68.1% | [6] 96.4% | [7] 40.4% | [8] 76.9% | [9] 56.8% | [10] 96.2% | [11] 79.1% | [12] 43.2% | [13] 122% | [14] 78.6% | [16] 81.8% | [17] 88% | [18] 82.5% | [19] 82.3%
active: [15] -2.12%

COc1ccc(-c2cc(-c3ccc(Cl)cc3)c(C#N)c(=O)n2Cc2ccc(C(=O)O)cc2)cc1
inactive: [1] 85.9% | [2] 100% | [3] 95.5% | [4] 78.6% | [5] 92.4% | [6] 98.3% | [7] 28.5% | [8] 108% | [9] 108% | [10] 109% | [11] 112% | [12] 54.3% | [13] 52.9% | [14] 95.6% | [15] 72.1% | [16] 67.8% | [17] 68.3% | [18] 69.1% | [19] 83.8%

COc1ccc2c(c1)c(CC(=O)[Se]CC(=O)O)c(C)n2C(=O)c1ccc(Cl)cc1
inactive: [1] 78.9% | [2] 100% | [3] 46.8% | [4] 29.3% | [6] 93.7% | [7] 100% | [8] 21.6% | [9] 106% | [10] 129% | [11] 85% | [12] 95.8% | [13] 112% | [14] 54.1% | [16] 64.1% | [17] 11.1% | [18] 66.8% | [19] 110%
active: [5] 5.72%

COc1cc(Nc2c(C#N)cnn3cc(-c4cnn(CC(C)(C)O)c4)cc23)ccc1Cl
inactive: [1] 41.4% | [2] 42.1% | [3] 41.9% | [4] 45.6% | [5] 59.7% | [6] 58.1% | [7] 15% | [8] 52.4% | [9] 34.7% | [10] 75.9% | [11] 47.6% | [12] 12.9% | [13] 67.5% | [14] 65.4% | [16] 56.5% | [17] 63% | [19] 81.7%
active: [15] -20.3% | [18] 8.69%

NS(=O)(=O)c1ccc(Nc2nc(N/N=C/c3ccccn3)nc(Nc3ccccc3)n2)cc1
inactive: [8] 35.1% | [12] 12.3%
active: [1] -7.29% | [2] -49.1% | [3] -9.94% | [4] -28.6% | [5] 3.8% | [6] -46.6% | [7] -32.6% | [9] 8.47% | [10] -42.1% | [11] 4.85% | [13] -68.2% | [14] -29.9% | [15] -74% | [16] -22% | [17] 0.752% | [18] -42.1% | [19] -18.1%

CS(=O)(=O)Nc1cc(-c2ccc3ncc(C#N)c(NCc4cccc(F)c4)c3c2)cnc1Cl
active: [1] -1.85% | [2] 9.2% | [4] -6.39% | [5] 5.88% | [6] -15.7% | [8] 7.5% | [10] -45.9% | [13] -35.7% | [14] 0.274% | [16] 3.62% | [17] -21.9% | [18] -26.4% | [19] 1.5%
inactive: [3] 12.5% | [7] 10.7% | [9] 10.8% | [11] 17.8% | [12] 14.1%

ClC(Cl)c1nc(-c2ccco2)n2nc(-c3ccccc3)cc2n1
active: [3] -19.4% | [4] -1.03% | [5] -22.1% | [6] -9.05% | [8] -2.21% | [10] -17% | [11] -24.8% | [14] -11.1% | [17] -15.4% | [18] -7.97%
inactive: [1] 49.8% | [2] 97.5% | [7] 91.3% | [9] 69.3% | [12] 50.6% | [13] 107% | [16] 24.3% | [19] 54%

O=C(CNc1nc(-c2cccc([N+](=O)[O-])c2)cs1)Nc1cccc(Cl)c1
inactive: [1] 96% | [2] 99.4% | [3] 101% | [4] 96.6% | [5] 113% | [6] 104% | [7] 98.3% | [8] 108% | [9] 105% | [10] 112% | [11] 112% | [12] 97.1% | [13] 104% | [14] 101% | [16] 99.7% | [17] 102% | [18] 101% | [19] 118%

C#Cc1nc(/C=C/C(=O)c2nccn2C)cs1
inactive: [3] 28.5%
active: [1] -69.3% | [2] 4.67% | [4] -44.9% | [5] -47.2% | [6] -71% | [7] -60.1% | [8] -3.96% | [9] -65.9% | [10] -30.6% | [11] -45.6% | [12] -16.8% | [13] -75.6% | [14] -64.7% | [16] -54.2% | [17] -87.8% | [18] -82.7% | [19] -19%

COc1ccc(COc2ccc(/C=C3\C(=O)Nc4ccccc43)cc2OC)cc1
inactive: [1] 103% | [2] 103% | [3] 106% | [4] 100% | [5] 103% | [6] 101% | [7] 93.4% | [8] 109% | [9] 105% | [10] 123% | [11] 109% | [12] 101% | [13] 99.7% | [14] 99.9% | [16] 103% | [17] 103% | [18] 95.9% | [19] 116%

NS(=O)(=O)c1ccc(Nc2nc(N/N=C/c3ccc(Cl)cc3)nc(Nc3ccccc3)n2)cc1
inactive: [1] 87.1% | [2] 81.4% | [3] 93.1% | [4] 83.1% | [5] 72.2% | [6] 91% | [7] 79.1% | [8] 62.6% | [9] 40.3% | [10] 73.8% | [11] 72.7% | [12] 59.9% | [13] 88.3% | [14] 86.7% | [16] 73.7% | [17] 58.6% | [18] 53.8% | [19] 89.5%
active: [15] -11.5%

CCN(CC)c1ccc2c(c1)Oc1nc(N)c(C#N)c(N)c1C2Sc1ccc(C)cc1 (stereo not drawn)
active: [1] -90% | [2] -54.6% | [3] -92.7% | [4] -71% | [5] -40.4% | [6] -93.9% | [7] -75.6% | [8] -56.9% | [9] -92.6% | [10] -53.6% | [11] -95.5% | [12] 0.301% | [13] -92.9% | [14] -87.3% | [16] -52.7% | [17] -93.3% | [18] -97.8% | [19] -74.2%

CCCCCc1ccc(S(=O)(=O)Nc2cccc(-c3csc(NC(=O)CN4CCN(CCO)CC4)n3)c2)cc1
inactive: [1] 84.7% | [2] 92.3% | [3] 98.6% | [4] 92.9% | [5] 44.4% | [6] 59.5% | [7] 89.1% | [8] 78.9% | [9] 71.1% | [10] 59.2% | [11] 86.5% | [12] 19.6% | [13] 32.3% | [14] 76.7% | [16] 76.8% | [17] 77% | [18] 83.6% | [19] 85.4%

COc1ccc2c(c1)c(CC(=O)[Se]CC#N)c(C)n2C(=O)c1ccc(Cl)cc1
inactive: [2] 29.6% | [4] 14.1% | [5] 14.5% | [6] 26.3% | [9] 47.3% | [12] 14.5% | [16] 35.6%
active: [1] -11.3% | [3] -1.05% | [7] -51.3% | [8] -9.27% | [10] -24.8% | [11] -37.1% | [13] 6.79% | [14] 9.39% | [17] -11.7% | [18] 9.61% | [19] -10%

CCn1c(SCC(=O)Nc2cccc(C(=O)/C=C/c3ccc(C)cc3)c2)nc2ccccc2c1=O
inactive: [1] 76.9% | [2] 73.4% | [3] 86.7% | [4] 108% | [5] 98.2% | [6] 77.7% | [7] 81.1% | [8] 68% | [9] 93.6% | [10] 122% | [11] 77.2% | [12] 55.4% | [13] 103% | [14] 92.1% | [16] 87.2% | [17] 104% | [18] 86.5% | [19] 105%

COc1ccc(C(=O)c2c(N)c(C#N)cn2-c2ccccc2OC)cc1
inactive: [1] 32.8% | [2] 60.5% | [3] 75.2% | [4] 56.3% | [5] 17.4% | [6] 52.5% | [8] 53.4% | [9] 43.7% | [10] 38.5% | [11] 52.4% | [12] 13.3% | [13] 42% | [14] 48.6% | [16] 44.1% | [18] 12.4% | [19] 66.9%
active: [7] -1.29% | [17] 8.45%
